Sm TGR inh: inhibitors of Schistosoma mansoni thioredoxin glutathione reductase; Q962Y6; AID 485364; Potency, µM (highest dose often 114 µM), usual class: inhibitors; purified TGR, DTNB reduction, TNB absorbance 405 nm; hit rate 3% among 360,000; further: nearly all actives have a fitted effect of over 60% in size
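TGR 20 nM + NADPH 100 uM (dispensed conc.), cpd preinc 15 min RT; start with NADPH (500 uM addition) then DTNB (15 mM addition). Kinetic TNB absorbance, 405 nm filter. Four-parameter Hill fit across titration.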
Lassa entry inh: Lassa virus entry inhibition | Lassa virus pseudotype entry inhibition, cell reporter | Potency, µM (series often up to 37.9 µM), most hits filed as inhibitors | hit rate 1.2% among 300,000 | AID 540256; calls by dose curve; tested in HEK293 cells; further: nearly all actives have a fitted effect of over 50% in size
RE007 growth inh: less growth of the S. pombe RE007 Vpr strain; S. pombe RE007 Vpr strain, BacTiter-Glo ATP luminescence, 24 h; Potency, µM (highest dose often 92.2 µM), actives largely listed as inhibitors; hit rate 0.21% among 360,000; active means well fitted falling curve with a large enough effect; inconclusive means small, poorly fitted or top-dose-only effect; inactive means no such curve, though single readings can be large or run the other way; further: nearly all actives have a fitted effect of over 50% in size
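Fission yeast RE007 carrying one integrated HIV-1 vpr copy, seeded at OD 0.01 in PMG+AL medium with 23 nL pinned compound. Grown 24 h at 30 degrees; viability read by BacTiter-Glo luminescence after 5 min.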
FMDV antiviral: antivirals against foot and mouth disease virus. FMDV antiviral cell-based qHTS. Potency, µM (series often up to 57.9 µM), most hits filed as inhibitors. hit rate 1.2% among 410,000; calls by dose curve; tested in HEK293T cells; further: read-out not given here; nearly all actives have a fitted effect of over 45% in size
HCV inh: inhibitors of hepatitis C virus infection; Huh7.5.1 HCVcc-Cre infection, luciferase reporter, 44 h; Potency, µM (series often up to 41.8 µM), hits mostly inhibitors; hit rate 3.4% among 340,000
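Cells (1,000/well) were plated 4 h before compound, then infected with HCVcc-Cre virus (~0.5 moi). After 44 h further culture, infection was read as luciferase luminescence following a 15 min substrate incubation at room temperature.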
MARV entry inh: Marburg virus entry inhibition; Marburg virus pseudotyped entry inhibition, cell reporter; Potency, µM (series often up to 37.8 µM), hits mostly inhibitors; hit rate 1.8% among 300,000; calls by dose curve; tested in HEK293 cells
Hits are given with their value; 0 = inactive; ? = inconclusive; - = not tested or not shown; ! = repeats disagree. A selection: hits, their analogues and other compounds. The true share with any hit is near 7.2%. Unless noted, the call rests on the fitted dose curve; in most records, active means well fitted curve in the direction sought with a large enough effect; inconclusive means small, poorly fitted or top-dose-only effect, or another doubt; inactive means no such curve, though single readings can be large; an effect the other way counts as inactive or inconclusive.

SMILES | Sm TGR inh | Lassa entry inh | RE007 growth inh | FMDV antiviral | HCV inh | MARV entry inh
Cc1ccc2c(c1)C1CN(C)CCC1N2C(=O)Nc1ccc(Cl)cc1 (stereo unspecified) | 0 | ? | 0 | - | 0 | ?
CC(C)(C)c1ccc(C(=O)NNC(=S)NCc2ccco2)cc1 | 0 | ? | 0 | 0 | 0 | ?
COc1ccccc1C(=O)NC(=O)Nc1ccc(-n2nc(C(F)(F)F)cc2C(F)(F)F)cc1 | 0 | 0 | - | 0 | - | 0
Cc1ccc(-n2nc3c(=O)n(CCCC(=O)NCc4cccc(Cl)c4)nc(C)c3c2C)cc1 | 0 | - | 0 | ? | 22µM | -
Cc1cc(C(=O)CSc2nc3ccccc3c(=O)n2C)c(C)n1Cc1ccc2c(c1)OCO2 | ? | ? | 0 | ? | 1.6µM | ?
COc1cccc(C(=O)NC(=S)Nc2ccc(Cl)c(C(=O)O)c2)c1 | 32µM | 0 | 0 | 0 | 0 | 0
c1ccc2c(N3CCNCC3)cccc2c1 | - | 0 | 0 | 0 | ? | 11.2µM
COc1ccc(C(=O)NCC2(c3ccc(OC)c(OC)c3)CCCC2)c(OC)c1 | 0 | - | 0 | ? | 14.1µM | -
COc1ccc(C(=O)NC2CCCCCC2)cc1S(=O)(=O)N1CCCC1 | 0 | 0 | 0 | 0 | 0 | 0
CCOc1ccccc1N/C(=N/c1nc(C)cc(C)n1)NC(=O)Nc1ccc(Cl)c(Cl)c1 | 0 | 0 | - | - | 0 | 0
Cc1ccc(S(=O)(=O)N(C)CC(=O)Nc2ccccc2N2CCCC2)cc1 | 0 | - | 0 | 0 | 0 | -
Cc1cc(S(=O)(=O)N2CCCC2)ccc1OCC(=O)NCc1ccco1 | 40µM | 0 | 0 | - | 0 | 0
Cc1ccc(S(=O)(=O)N2CCCNCC2)cc1 | 16µM | 0 | 0 | 0 | 0 | 0
CCOc1cc(C(=O)NC(=S)Nc2ccc(Cl)c(C(=O)O)c2)cc(OCC)c1OCC | 32µM | ? | 0 | 0 | 0 | 0
CCOc1cc(/C=N/O)ccc1OCc1ccc(F)cc1 | 0 | 0 | 0 | 0 | 7.08µM | ?
COc1cc(SC)ccc1C(=O)Nc1ccncc1 | - | - | 0 | 0 | 0 | -
O=C(c1ccccc1)c1nn(-c2ccccc2)c(=O)cc1C(F)(F)F | 0 | ? | 0 | 0 | ? | ?
COc1cccc(-c2c(NC(=O)c3ccco3)oc3ccccc3c2=O)c1 | 0 | - | 0 | 0 | 0.32µM | -
COC(=O)c1ccccc1NC1=C/C(=N\S(=O)(=O)c2ccc(C(=O)O)cc2)c2ccccc2C1=O | 14.1µM | ? | ? | ? | 10µM | ?
Cc1c(/C(O)=C2/C(=O)C(=O)N(Cc3cccnc3)C2c2ccccn2)cnn1-c1ccccc1 (stereo unspecified) | - | 0 | 0 | 4µM | 0 | ?
Cc1ccc(OCC(=O)NCC(=O)OCc2cc(=O)n3nc(C)sc3n2)cc1 | 0 | 0 | - | 0 | - | -
O=C(Nc1ccccc1C(=O)N/N=C/c1ccco1)c1ccc(F)cc1 | 0 | 0 | 22µM | 0 | 0 | 0
COc1ccc2ccc(O)c(CN3CCN(S(=O)(=O)c4cccc(C(F)(F)F)c4)CC3)c2c1 | 2.5µM | - | 0 | ? | 0 | -
Cc1cccc(NC(=O)CSc2cccc3cccnc23)c1C | 0 | 0 | 0 | 0 | 0 | 0
CCCC1=NN(c2ccc([N+](=O)[O-])cc2)C(=O)/C1=C/N(C)C | 0 | 0 | 0 | 0 | 0 | 0
SMILES | Sm TGR inh | Lassa entry inh | RE007 growth inh | FMDV antiviral | HCV inh | MARV entry inh
CNc1c([N+](=O)[O-])ncn1C | 0 | 0 | 0 | 0 | 0 | 0
CC(=O)c1cccc(CN2CCC(C(=O)Nc3cccc(-c4ccn[nH]4)c3)CC2)c1 | 0 | 0 | 0 | 31.6µM | 6.31µM | ?
Cc1ccc(S(=O)(=O)n2c(N)nc3ccccc32)cc1 | 0 | 0 | 0 | 0 | ? | 0
COc1ccc(Cl)cc1CSc1n[nH]c(C)n1 | 0 | 0 | 0 | 0 | 0 | 0
CCn1cc(C(=O)NCc2ccccc2Cl)c(=O)c2cc(S(=O)(=O)N3CCCCCC3)ccc21 | 0 | 0 | - | 0 | - | 0
Cn1c(=O)[nH]c(=O)c2[nH]c(N(Cc3ccccc3)Cc3ccccc3)nc21 | 0 | ? | 0 | 40µM | 0 | 0
O=C(CCc1ccccc1)NNC(=O)c1ccccc1C(=O)O | 0 | 4.61µM | 0 | 0 | 0 | 0
Cc1c(Cl)cccc1NC(=O)C(C)n1nnc2sc3c(c2c1=O)CCCC3 (stereo unspecified) | 0 | 0 | - | 0 | - | 0
O=C(COc1ccccc1)N1CCN(c2ccc([N+](=O)[O-])c(N3CCCCC3)c2)CC1 | 0 | ? | 0 | - | 7.1µM | 0

Screening data deposited in PubChem BioAssay by National Center for Advancing Translational Sciences (NCATS).
